According to ChEMBL document CHEMBL3988442, “University of Dundee, Small-Polar-MMV Screening Library” (2021):
For some of these results: Entries with a potency or affinity are not part of this list.

What was measured:
Parameters in all cases: scale not given: direction of the effect not stated beside the values
[1] = target: Protein translocase subunit SecA (Escherichia coli (strain K12)) (UniProt P10408); assay: Assay to Identify E. coli SecA ATPase Inhibitors; type: functional; details: 30 µM
Protein translocase subunit SecA (Escherichia coli (strain K12)), sequence (P10408 whole entry): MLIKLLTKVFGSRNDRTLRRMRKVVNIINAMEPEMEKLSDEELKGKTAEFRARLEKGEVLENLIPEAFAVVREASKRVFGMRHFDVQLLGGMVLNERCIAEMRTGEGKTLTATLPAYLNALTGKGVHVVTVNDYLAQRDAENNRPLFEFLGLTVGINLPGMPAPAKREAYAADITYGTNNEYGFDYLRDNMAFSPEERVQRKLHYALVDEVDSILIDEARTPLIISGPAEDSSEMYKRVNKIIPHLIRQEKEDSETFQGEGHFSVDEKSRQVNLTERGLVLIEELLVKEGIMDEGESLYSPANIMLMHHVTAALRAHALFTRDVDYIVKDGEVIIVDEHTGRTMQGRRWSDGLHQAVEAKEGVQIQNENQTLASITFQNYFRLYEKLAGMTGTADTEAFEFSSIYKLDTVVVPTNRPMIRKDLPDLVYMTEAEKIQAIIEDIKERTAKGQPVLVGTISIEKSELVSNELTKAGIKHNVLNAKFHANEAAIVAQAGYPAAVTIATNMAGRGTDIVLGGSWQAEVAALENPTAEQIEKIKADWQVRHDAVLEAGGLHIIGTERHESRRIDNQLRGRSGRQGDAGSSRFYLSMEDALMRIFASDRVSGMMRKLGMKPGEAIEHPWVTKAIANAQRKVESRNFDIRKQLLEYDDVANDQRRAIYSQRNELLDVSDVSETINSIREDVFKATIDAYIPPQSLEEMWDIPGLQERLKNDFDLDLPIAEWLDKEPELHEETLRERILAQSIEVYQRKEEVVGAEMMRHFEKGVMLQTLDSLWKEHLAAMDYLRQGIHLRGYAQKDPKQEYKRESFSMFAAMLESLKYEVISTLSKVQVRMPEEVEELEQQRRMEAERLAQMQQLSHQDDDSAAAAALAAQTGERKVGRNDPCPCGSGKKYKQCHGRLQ

[2] = target: T1, Ubiquitin-activating enzyme e1, putative (Leishmania donovani (strain BPK282A1)) (UniProt E9BSI1); assay: Leishmania donovani Ubiquitin Activating Enzyme (LdE1); type: functional; details: 30 µM
T1 sequence (whole entry): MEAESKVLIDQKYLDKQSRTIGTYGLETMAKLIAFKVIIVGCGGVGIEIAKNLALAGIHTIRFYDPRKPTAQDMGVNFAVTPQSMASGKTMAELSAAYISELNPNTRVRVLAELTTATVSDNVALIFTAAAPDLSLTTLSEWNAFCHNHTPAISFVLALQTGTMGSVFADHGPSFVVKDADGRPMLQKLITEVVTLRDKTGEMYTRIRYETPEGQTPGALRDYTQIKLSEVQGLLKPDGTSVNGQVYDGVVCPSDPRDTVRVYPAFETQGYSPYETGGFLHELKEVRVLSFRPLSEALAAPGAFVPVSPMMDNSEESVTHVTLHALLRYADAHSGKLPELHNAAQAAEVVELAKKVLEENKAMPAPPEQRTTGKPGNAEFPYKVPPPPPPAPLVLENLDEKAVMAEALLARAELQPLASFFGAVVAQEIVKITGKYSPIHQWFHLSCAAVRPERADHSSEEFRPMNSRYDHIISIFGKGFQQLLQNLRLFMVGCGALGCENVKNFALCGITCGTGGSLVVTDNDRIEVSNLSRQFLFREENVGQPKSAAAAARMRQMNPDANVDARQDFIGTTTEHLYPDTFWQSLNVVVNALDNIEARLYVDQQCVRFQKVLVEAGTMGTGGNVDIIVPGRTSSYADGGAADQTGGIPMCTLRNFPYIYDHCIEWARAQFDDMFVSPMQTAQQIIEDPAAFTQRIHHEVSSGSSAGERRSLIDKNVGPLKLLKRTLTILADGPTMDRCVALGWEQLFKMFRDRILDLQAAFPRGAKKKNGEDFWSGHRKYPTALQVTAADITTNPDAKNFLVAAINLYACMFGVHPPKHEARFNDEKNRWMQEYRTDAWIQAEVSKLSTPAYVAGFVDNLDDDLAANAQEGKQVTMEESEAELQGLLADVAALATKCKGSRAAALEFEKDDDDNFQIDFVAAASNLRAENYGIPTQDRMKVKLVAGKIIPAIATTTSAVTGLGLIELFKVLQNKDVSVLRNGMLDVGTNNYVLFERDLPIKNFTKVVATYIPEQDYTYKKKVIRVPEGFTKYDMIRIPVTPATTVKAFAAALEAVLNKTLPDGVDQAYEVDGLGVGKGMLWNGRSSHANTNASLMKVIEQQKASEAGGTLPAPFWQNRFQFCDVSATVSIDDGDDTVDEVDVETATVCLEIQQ

[3] = target: AMP-activated protein kinase, AMPK (Homo sapiens) (UniProt P54646+O43741+P54619+Q9UGJ0+Q9Y478+Q13131+Q9UGI9); assay: AMP-dependent Kinase enzyme assay. An in vitro enzyme assay that detects ADP turnover that is directly proportional to AMPK activity. This uses naive AMPK that is activated during the assay with MK-8722; type: functional; details: 30 µM
[4] = target: Sialic acid-binding Ig-like lectin 9 (Homo sapiens) (UniProt Q9Y336); assay: Hs-Siglec9 ALPHAscreen SOP 20170721; details: 10 µM
Sialic acid-binding Ig-like lectin 9 (Homo sapiens), sequence (Q9Y336 whole entry): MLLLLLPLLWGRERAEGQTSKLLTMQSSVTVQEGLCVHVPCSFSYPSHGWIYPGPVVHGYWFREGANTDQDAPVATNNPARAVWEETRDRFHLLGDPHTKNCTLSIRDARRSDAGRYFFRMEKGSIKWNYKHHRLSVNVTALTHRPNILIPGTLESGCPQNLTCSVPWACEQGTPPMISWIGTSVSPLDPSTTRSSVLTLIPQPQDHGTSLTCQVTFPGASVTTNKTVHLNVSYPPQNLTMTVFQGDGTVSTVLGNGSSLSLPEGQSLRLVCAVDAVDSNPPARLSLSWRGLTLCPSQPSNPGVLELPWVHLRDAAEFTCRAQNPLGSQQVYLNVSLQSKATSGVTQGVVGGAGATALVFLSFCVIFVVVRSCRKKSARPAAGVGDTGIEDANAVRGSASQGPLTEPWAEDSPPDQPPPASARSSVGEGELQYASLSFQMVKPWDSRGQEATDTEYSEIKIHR

Trypanosoma cruzi = assay: Trypanosoma cruzi phosphomannomutase and mannose-1-phosphate guanylyltransferase assay; type: functional; details: 10 µM
[5] = target: T2, Arginase-2, mitochondrial (Homo sapiens) (UniProt P78540); assay: in vitro enzyme assay to detect the production of urea directly proportional to the activity of Arginase II; type: functional; details: 33.3 µM; further: in the data most compounds retested in dose-response had high values
T2 sequence (whole entry): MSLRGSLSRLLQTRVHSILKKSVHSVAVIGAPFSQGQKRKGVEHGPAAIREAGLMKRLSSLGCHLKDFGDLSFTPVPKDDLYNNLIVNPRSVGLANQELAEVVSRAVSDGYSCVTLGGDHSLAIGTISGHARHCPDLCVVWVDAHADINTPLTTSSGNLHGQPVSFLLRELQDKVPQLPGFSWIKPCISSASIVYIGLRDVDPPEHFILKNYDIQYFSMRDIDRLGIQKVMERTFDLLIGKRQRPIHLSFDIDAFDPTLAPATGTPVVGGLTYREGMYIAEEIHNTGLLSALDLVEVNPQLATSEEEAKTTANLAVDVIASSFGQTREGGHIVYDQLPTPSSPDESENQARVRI

[6] = target: T3, Proteasome subunit beta (Trypanosoma cruzi) (UniProt O96673); assay: Trypanosoma cruzi proteasome chymotrypsin-like activity (TcProtChymo) assay.; further: in the data most compounds retested in dose-response had high values; type: functional; details: 9.37 µM
T3 sequence (whole entry): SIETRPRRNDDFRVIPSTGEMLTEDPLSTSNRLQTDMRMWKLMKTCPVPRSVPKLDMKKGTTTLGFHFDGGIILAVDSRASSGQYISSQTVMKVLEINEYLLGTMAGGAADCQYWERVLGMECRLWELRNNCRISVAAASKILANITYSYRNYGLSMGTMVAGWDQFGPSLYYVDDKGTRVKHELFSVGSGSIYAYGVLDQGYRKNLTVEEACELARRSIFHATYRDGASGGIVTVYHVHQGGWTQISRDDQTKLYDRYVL

Homo sapiens = species on record: Homo sapiens; assay: To identify inhibition of the IFN signalling (Jak-Stat) pathway via expression of an eGFP reporter gene under the control of an IFN-stimulated response element (ISRE) containing MxA promoter.; type: functional; details: 30 µM
[7] = target: T4, Tyrosyl-tRNA synthetase, putative (Trypanosoma cruzi (strain CL Brener)) (UniProt Q4DSP6); assay: Trypanosoma cruzi tyrosyl tRNA synthetase (TcYRS) _High Tyrosine SOP; type: functional; details: 30 µM; further: in the data most compounds retested in dose-response had high values
T4 sequence (whole entry): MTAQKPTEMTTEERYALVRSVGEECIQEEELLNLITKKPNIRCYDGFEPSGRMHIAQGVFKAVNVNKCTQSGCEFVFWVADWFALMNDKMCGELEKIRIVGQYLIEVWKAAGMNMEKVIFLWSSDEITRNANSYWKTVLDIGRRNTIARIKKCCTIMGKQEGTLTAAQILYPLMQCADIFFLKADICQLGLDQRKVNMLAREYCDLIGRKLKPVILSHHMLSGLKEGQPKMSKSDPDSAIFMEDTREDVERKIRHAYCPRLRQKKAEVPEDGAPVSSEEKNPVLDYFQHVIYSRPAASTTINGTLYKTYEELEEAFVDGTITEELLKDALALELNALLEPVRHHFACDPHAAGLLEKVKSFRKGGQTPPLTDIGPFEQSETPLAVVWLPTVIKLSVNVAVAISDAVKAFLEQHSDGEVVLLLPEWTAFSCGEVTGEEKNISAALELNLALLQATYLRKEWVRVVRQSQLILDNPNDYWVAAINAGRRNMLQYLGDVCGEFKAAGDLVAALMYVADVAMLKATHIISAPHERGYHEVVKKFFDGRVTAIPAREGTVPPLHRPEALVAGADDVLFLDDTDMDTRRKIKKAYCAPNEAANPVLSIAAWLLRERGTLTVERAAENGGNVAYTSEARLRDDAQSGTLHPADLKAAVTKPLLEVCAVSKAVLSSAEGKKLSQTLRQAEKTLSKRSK

[8] = target: T4, Tyrosyl-tRNA synthetase, putative (Trypanosoma cruzi (strain CL Brener)); assay: Trypanosoma cruzi tyrosyl tRNA synthetase (TcYRS) SOP; type: functional; details: 30 µM
[9] = target: Chromo domain-containing protein 1 (Saccharomyces cerevisiae (strain ATCC 204508 / S288c) (Baker's yeast)) (UniProt P32657); assay: ScCHD-1 Enzyme Inhibition Assay; type: functional; details: 30 µM; further: in the data most compounds retested in dose-response had high values
Chromo domain-containing protein 1 (Saccharomyces cerevisiae (strain ATCC 204508 / S288c) (Baker's yeast)), sequence (P32657 whole entry, the tested form may be a part): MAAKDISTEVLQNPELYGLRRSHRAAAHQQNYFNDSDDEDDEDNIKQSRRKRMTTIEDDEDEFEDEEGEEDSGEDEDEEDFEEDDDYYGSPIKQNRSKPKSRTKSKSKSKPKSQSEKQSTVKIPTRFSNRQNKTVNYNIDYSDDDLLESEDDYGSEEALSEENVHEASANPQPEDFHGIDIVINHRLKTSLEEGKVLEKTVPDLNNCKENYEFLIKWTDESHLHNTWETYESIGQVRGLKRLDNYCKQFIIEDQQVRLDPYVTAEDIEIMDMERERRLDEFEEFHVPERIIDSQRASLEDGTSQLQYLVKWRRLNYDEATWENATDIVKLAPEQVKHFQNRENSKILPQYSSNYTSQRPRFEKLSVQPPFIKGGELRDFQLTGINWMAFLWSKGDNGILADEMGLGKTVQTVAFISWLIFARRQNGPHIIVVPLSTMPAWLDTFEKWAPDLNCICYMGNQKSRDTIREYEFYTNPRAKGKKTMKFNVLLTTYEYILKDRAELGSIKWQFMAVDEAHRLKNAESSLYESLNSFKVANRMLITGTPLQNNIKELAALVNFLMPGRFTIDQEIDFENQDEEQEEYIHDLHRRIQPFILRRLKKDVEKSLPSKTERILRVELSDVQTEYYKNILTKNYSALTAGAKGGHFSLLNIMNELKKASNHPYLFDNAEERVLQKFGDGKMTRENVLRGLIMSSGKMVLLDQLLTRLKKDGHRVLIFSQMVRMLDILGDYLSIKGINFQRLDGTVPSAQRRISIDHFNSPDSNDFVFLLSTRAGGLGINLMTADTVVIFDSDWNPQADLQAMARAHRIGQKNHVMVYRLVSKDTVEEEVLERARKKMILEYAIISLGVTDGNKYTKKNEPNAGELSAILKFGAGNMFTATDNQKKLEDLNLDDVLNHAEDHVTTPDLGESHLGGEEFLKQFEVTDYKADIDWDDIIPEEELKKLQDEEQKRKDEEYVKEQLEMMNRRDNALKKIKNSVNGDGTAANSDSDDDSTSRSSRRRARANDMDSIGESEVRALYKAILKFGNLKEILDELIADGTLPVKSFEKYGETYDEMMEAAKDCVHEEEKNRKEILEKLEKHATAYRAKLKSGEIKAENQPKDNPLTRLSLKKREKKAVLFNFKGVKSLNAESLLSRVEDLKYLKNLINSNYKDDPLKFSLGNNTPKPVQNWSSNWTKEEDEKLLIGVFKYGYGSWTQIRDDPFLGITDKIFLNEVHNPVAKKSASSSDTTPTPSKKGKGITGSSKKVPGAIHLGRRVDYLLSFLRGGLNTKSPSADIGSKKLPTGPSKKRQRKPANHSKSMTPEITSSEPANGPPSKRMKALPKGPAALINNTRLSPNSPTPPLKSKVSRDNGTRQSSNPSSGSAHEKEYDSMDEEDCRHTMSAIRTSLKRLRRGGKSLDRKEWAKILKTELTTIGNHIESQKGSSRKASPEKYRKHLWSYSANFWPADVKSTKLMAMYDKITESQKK

| Structure (SMILES) | Percent Effect [1] [%] | Percent Effect [2] [%] | Percent Effect [3] [%] | Percent Effect [4] [%] | Percent Effect (Trypanosoma cruzi) [%] | Percent Effect [5] [%] | Percent Effect [6] [%] | Percent Effect (Homo sapiens) [%] | Percent Effect [7] [%] | Percent Effect [8] [%] | Percent Effect [9] [%] |
| --- | --- | --- | --- | --- | --- | --- | --- | --- | --- | --- | --- |
| Cc1noc(CN2CCC(c3ccnn3CCO)CC2)n1 | -3.55 | 12.7 | -1.18 | -2.56 | 8.59 | -0.76 | 8.76 | 4.82 | 6.4 | 16.5 | -6.79 |
| O=C(c1cnccn1)N1C[C@@H]2CC[C@H](C1)N(C(=O)Cc1ccsc1)C2 | -5.86 | 2.6 | 5.34 | 4.9 | -4.82 | -16.6 | 9.32 | 8.73 | 5.38 | 3.7 | -0.624 |
| CN(C)c1ccc(CCNC(=O)C2CCC(=O)N(C3CCCC3)C2)cc1 (stereo unspecified) | -4.96 | 8 | 1.17 | 1.11 | -2.04 | 1.56 | 13.1 | 1.03 | 2.73 | 11.1 | -5.65 |
| Cc1cnn(CCC(=O)N2CCC(Nc3cccnn3)CC2)c1 | -6.66 | 5.41 | 1.21 | 3.62 | -5 | -2 | -3.6 | 16.4 | 0.493 | -8.64 | 2.32 |
| Cc1cnc2c(c1NCc1ccncc1)c(=O)n(C)c(=O)n2C | -2.14 | 0 | 5.25 | -12.3 | -5.68 | -11.4 | 17.6 | 29.2 | 4.3 | 10 | -2.51 |
| Cc1ccc(NC(=O)c2n[nH]c(-n3cnnc3)n2)cc1C | -5.16 | 9.33 | -5.75 | -2.63 | 4.32 | 21.6 | -10.7 | -2.17 | 8.47 | 10.3 | -18.6 |
| Cc1nc(N2CCN(C(=O)c3ccccc3)CC2)c2c(n1)c(C)nn2C | -0.87 | 12 | 3.25 | 0 | -0.393 | -12.8 | 12.9 | 25.6 | 6.35 | 10.3 | -10.1 |
| COCc1cccc(CNCc2c(C)nn(C)c2N(C)C)c1 | -6.8 | 18.9 | -21.5 | 9.53 | 7.64 | -4.01 | 12.4 | 4.56 | 7.39 | 23.5 | -13.6 |
| CN1C(=O)C(c2cccnc2)CC12CCN(C(=O)c1cccn1C)CC2 (stereo unspecified) | -1.55 | 0 | -0.439 | 0.0913 | 0 | 4.48 | 6.67 | -2.67 | -3.12 | -2.5 | -4.59 |
| Cn1cnnc1C1CCCN(C(=O)NCCNc2ccccn2)C1 (stereo unspecified) | -5.92 | 18.2 | 3.59 | 4.46 | 0.881 | 6.53 | 9.78 | 4.54 | 7.62 | 18.8 | -9.77 |
| CC(=O)N(Cc1ncc(C(C)C)o1)C1CCN(CCn2cccn2)C1 (stereo unspecified) | 0.67 | 10.8 | -13.2 | 0.985 | 2.69 | 0.924 | 18.9 | -1.48 | 14.8 | 1.22 | -4.25 |
